From PubChem BioAssay
Calls of active or inactive are those of the source. Unless noted, how the calls were made is not given here.

Legend:
[1] = A549 cell viability effects, profiling panel, calcein-AM fluorescence, 48 h, basal (AID 1162); details: higher = more signal; further: test concentration not given here
[2] = adipocyte viability effects, profiling panel, cell-based, 3T3-L1 adipocytes, calcein-AM fluorescence, 48 h, basal (AID 1163); details: 3T3-L1 adipocytes viability, higher = more signal; further: test concentration not given here
[3] = HepG2 cell viability effects, profiling panel, calcein-AM fluorescence, 48 h, basal (AID 1164); details: higher = more signal; further: test concentration not given here
[4] = MM1S cell viability effects, profiling panel, calcein-AM fluorescence, 48 h, basal (AID 1165); details: higher = more signal;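 further: viability of MM1S multiple myeloma cells under basal unstimulated conditions; test concentration not given here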
[5] = basal RPMI8226 viability, no added stimulus, profiling panel, cell-based, calcein-AM fluorescence, 48 h, PK04 Diversity Set (AID 1166); details: RPMI8226 myeloma viability, higher = more signal;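 further: cells grown under basal conditions without added stimulus; test concentration not given here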
[6] = basal HepG2 mitochondrial membrane potential changes, profiling panel, cell-based, JC-1 fluorescence, 24 h, 100 nL compound (AID 1167); details: higher = more signal; further: test concentration not given here
[7] = basal 3T3-L1 adipocyte mitochondrial potential changes, profiling panel, cell-based, JC-1 fluorescence, 3T3-L1 adipocytes, 24 h, 100 nL compound (AID 1168); details: JC-1 mitochondrial fluorescence, higher = more signal, called active from +8 up or from −8 down; further: test concentration not given here
[8] = basal RPMI8226 mitochondrial membrane potential changes, profiling panel, cell-based, JC-1 fluorescence, 24 h, 100 nL compound (AID 1169); details: RPMI8226 myeloma, JC-1 mitochondrial potential fluorescence, higher = more signal; further: test concentration not given here
[9] = basal MM1S mitochondrial membrane potential changes, profiling panel, cell-based, JC-1 fluorescence, 24 h, 100 nL compound (AID 1170); details: higher = more signal; further: test concentration not given here
[10] = A549 lung cancer cell viability effects, profiling panel, resazurin fluorescence, 24 h, PK04 Diversity Set (AID 1171); details: higher = more signal, called active from +8 up or from −8 down; further: test concentration not given here
[11] = HepG2 liver cancer cell viability effects, profiling panel, resazurin fluorescence, 24 h, PK04 Diversity Set (AID 1172); details: higher = more signal; further: test concentration not given here
[12] = basal S. cerevisiae growth modulation, no modifier, primary screen, OD600, strain BY4716, 24 h, basal condition (AID 1173); details: OD600, 24 h, higher = more signal, called active from +8 up or from −8 down
[13] = MM1S myeloma cell viability, profiling panel, resazurin fluorescence, basal, 24 h, PK04 Diversity Set (AID 1174); details: higher = more signal, called active from +8 up or from −8 down;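 further: MM1S multiple myeloma cell line; test concentration not given here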
[14] = target: Dihydroorotate dehydrogenase (quinone), mitochondrial (Plasmodium falciparum (isolate 3D7)) (UniProt Q08210); experiment: PfDHODH enzyme inhibitors, primary screen, biochemical, C-terminal His tag, absorbance 600 nm (AID 1175); details: DCIP absorbance 600 nm, higher = more signal, called active from +8 up or from −8 down;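 further: recombinant parasite enzyme with a five histidine tag at its C terminus; test concentration not given here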
[15] = P. aeruginosa biofilm formation inhibitors, primary screen, strain PAO1, LB-PBS medium, absorbance 600 nm (AID 1176); further: test concentration not given here; details: P. aeruginosa PAO1 growth/biofilm, A600, 12 h; higher = more signal
[16] = S. cerevisiae RM11-1a growth modifiers, primary screen, strain RM11-1a, OD600, basal, 24 h (AID 1177); details: OD600, 24 h, higher = more signal, called active from +8 up or from −8 down;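 further: cultures grown under basal conditions with no added stressor; test concentration not given here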
[17] = E. coli acrAB mutant growth effects, primary screen, E. coli filamentation inducers, strain DRC39, OD650, 24 h (AID 1178); details: higher = more signal, called active from +8 up or from −8 down;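 further: growth measured as culture turbidity by optical density at 650 nm; test concentration not given here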
[18] = E. coli acrAB mutant growth effects, primary screen, E. coli filamentation inducers, strain DRC39, OD650, 48 h (AID 1179);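 further: screen aims at cell division blockers that make cells filament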; details: E. coli DRC39 delta-acrAB growth, higher = more signal, called active from +8 up or from −8 down
[19] = RPMI8226 myeloma cell viability, profiling panel, resazurin fluorescence, basal, 24 h, PK04 Diversity Set (AID 1180); details: higher = more signal;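 further: RPMI8826 multiple myeloma cell line at 5000 cells per well; test concentration not given here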
[20] = target: E3 ubiquitin-protein ligase XIAP (Homo sapiens) (UniProt P98170); experiment: XIAP binders, primary screen, biophysical, small-molecule microarray, fluorescence 635 nm (AID 1181); details: small-molecule microarray binding, higher = more signal;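 further: score merges 667 nm emission and signal to noise over triplicate slides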
Chain of E3 ubiquitin-protein ligase XIAP (Homo sapiens) (P98170 whole entry, looked up): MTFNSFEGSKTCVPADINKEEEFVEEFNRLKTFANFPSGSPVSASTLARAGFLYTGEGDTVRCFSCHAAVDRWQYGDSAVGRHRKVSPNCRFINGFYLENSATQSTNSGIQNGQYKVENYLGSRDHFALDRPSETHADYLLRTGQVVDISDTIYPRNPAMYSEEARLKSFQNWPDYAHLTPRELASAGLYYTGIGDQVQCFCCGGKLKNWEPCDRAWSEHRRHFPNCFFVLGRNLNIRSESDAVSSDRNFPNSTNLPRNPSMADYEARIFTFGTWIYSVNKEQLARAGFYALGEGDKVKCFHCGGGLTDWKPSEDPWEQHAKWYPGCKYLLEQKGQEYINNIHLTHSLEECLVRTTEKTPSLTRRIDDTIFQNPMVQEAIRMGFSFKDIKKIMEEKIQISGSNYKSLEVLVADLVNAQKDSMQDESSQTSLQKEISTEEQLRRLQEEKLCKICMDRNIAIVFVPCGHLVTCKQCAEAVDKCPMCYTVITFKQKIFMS

Chain of Dihydroorotate dehydrogenase (quinone), mitochondrial (Plasmodium falciparum (isolate 3D7)) (Q08210 whole entry, looked up): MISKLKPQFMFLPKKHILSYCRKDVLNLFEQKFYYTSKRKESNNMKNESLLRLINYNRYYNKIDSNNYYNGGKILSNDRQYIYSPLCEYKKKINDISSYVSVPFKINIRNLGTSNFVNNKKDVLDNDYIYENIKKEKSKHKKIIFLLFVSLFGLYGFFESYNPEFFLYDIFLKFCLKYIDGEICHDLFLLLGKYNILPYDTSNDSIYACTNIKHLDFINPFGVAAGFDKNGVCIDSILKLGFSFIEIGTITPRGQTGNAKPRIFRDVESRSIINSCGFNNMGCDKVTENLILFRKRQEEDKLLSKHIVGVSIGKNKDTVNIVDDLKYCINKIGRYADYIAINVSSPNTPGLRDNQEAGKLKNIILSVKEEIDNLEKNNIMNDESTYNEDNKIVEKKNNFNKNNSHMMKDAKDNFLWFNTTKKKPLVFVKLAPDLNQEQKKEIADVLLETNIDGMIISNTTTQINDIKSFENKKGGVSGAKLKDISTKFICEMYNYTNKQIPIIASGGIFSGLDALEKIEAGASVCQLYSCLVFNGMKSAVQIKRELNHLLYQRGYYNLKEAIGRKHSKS

C=C(CCCC)C(=O)CC[C@H](OC(=O)c1cccnc1)c1cccc(OCCO)c1
z-score [1]: 0.952 | z-score [2]: 0.136 | z-score [3]: 0.316 | z-score [4]: -3.35 | z-score [5]: -2.66 | z-score [6]: 1.39 | z-score [7]: 0.139 (inactive) | z-score [8]: -0.726 | z-score [9]: -0.592 | z-score [10]: 0.358 (inactive) | z-score [11]: -0.53 | z-score [12]: 0.704 (inactive) | z-score [13]: -1.29 (inactive) | composite z-score [14]: -0.455 (inactive) | z-score [15]: -0.21 (inactive) | z-score [16]: 1.7 (inactive) | z-score [17]: 0.477 (inactive) | z-score [18]: 0.262 (inactive) | z-score [19]: -2.01 | composite z-score [20]: -0.0582

C=CCC(OC(C)=O)[C@@H]1[C@@H](N(Cc2ccc(-c3cccc(C(F)(F)F)c3)o2)C(=O)c2ccc(C)cc2)c2cc(OCCCO)ccc2N1C(=O)c1ccc(-c2ccccc2)cc1 (stereo not given in full)
z-score [1]: 1.18 | z-score [2]: 0.345 | z-score [3]: 1.65 | z-score [4]: 1.02 | z-score [5]: 0.657 | z-score [6]: 3.89 | z-score [7]: -1.29 (inactive) | z-score [8]: 0.866 | z-score [9]: 0.112 | z-score [10]: -0.0211 (inactive) | z-score [11]: 0.0024 | z-score [12]: -0.15 (inactive) | z-score [13]: -0.936 (inactive) | composite z-score [14]: -0.23 (inactive) | z-score [15]: 0.477 (inactive) | z-score [16]: 0.677 (inactive) | z-score [17]: -0.456 (inactive) | z-score [18]: 0.0289 (inactive) | z-score [19]: 0.525 | composite z-score [20]: -0.127

CCCC[C@@H]1C[C@H]1[C@@H](NC(=O)c1ccc(-c2ccccc2)cc1)c1ccc(-c2ccccc2)cc1
z-score [1]: -1.78 | z-score [2]: 0.441 | z-score [3]: -0.997 | z-score [4]: -2.17 | z-score [5]: -2.33 | z-score [6]: -0.922 | z-score [7]: -0.949 (inactive) | z-score [8]: 0.196 | z-score [9]: -0.391 | z-score [10]: 0.719 (inactive) | z-score [11]: 0.543 | z-score [12]: -0.498 (inactive) | z-score [13]: -0.271 (inactive) | composite z-score [14]: -1.12 (inactive) | z-score [15]: 0.315 (inactive) | z-score [16]: 0.0066 (inactive) | z-score [17]: -0.836 (inactive) | z-score [18]: -1.19 (inactive) | z-score [19]: -0.0454 | composite z-score [20]: 0.359

CCCCC(CC)C(O)C1C=CC2C(=O)N(c3ccccc3)C(=O)C2N1Nc1ccccc1 (stereo not given)
z-score [1]: -0.5 | z-score [2]: 0.0749 | z-score [3]: -0.315 | z-score [4]: -0.137 | z-score [5]: -0.841 | z-score [6]: -2.35 | z-score [7]: 0.633 (inactive) | z-score [8]: -0.48 | z-score [9]: 0.00945 | z-score [10]: -0.885 (inactive) | z-score [11]: -1.3 | z-score [12]: -1.14 (inactive) | z-score [13]: -1.51 (inactive) | composite z-score [14]: -0.524 (inactive) | z-score [15]: 0.462 (inactive) | z-score [16]: -0.347 (inactive) | z-score [17]: -0.556 (inactive) | z-score [18]: -0.945 (inactive) | z-score [19]: -1.42 | composite z-score [20]: 0.387

COC(=O)[C@@]1(Cc2ccc(F)cc2)[C@H]2c3cc(C(=O)N(C)C)n(CCc4ccccn4)c3C[C@H]2CN1C(=O)c1ccccc1
z-score [1]: -0.619 | z-score [2]: 0.698 | z-score [3]: -1.39 | z-score [4]: 0.0635 | z-score [5]: -0.722 | z-score [6]: -0.0662 | z-score [7]: -0.539 (inactive) | z-score [8]: -0.153 | z-score [9]: 0.95 | z-score [10]: 0.429 (inactive) | z-score [11]: 0.244 | z-score [12]: 0.676 (inactive) | z-score [13]: -0.309 (inactive) | composite z-score [14]: -0.804 (inactive) | z-score [15]: 0.0944 (inactive) | z-score [16]: -0.182 (inactive) | z-score [17]: 0.2 (inactive) | z-score [18]: -1.02 (inactive) | z-score [19]: 0.357 | composite z-score [20]: 0.254

N#Cc1ccc(NN2C(C(O)c3cccs3)C=CC3C(=O)N(c4ccccc4)C(=O)C32)cc1 (stereo not given)
z-score [1]: 0.594 | z-score [2]: -0.327 | z-score [3]: 1.01 | z-score [4]: -0.0964 | z-score [5]: -0.598 | z-score [6]: -0.307 | z-score [7]: -0.0937 (inactive) | z-score [8]: 0.49 | z-score [9]: -0.218 | z-score [10]: 0.234 (inactive) | z-score [11]: -0.375 | z-score [12]: -1.97 (inactive) | z-score [13]: 0.0171 (inactive) | composite z-score [14]: -1.41 (inactive) | z-score [15]: 1.08 (inactive) | z-score [16]: -1.59 (inactive) | z-score [17]: 0.766 (inactive) | z-score [18]: 1.36 (inactive) | z-score [19]: 0.131 | composite z-score [20]: -0.126

COCCOC(=O)N1C(=O)[C@@]2(c3cc(C#CCCO)ccc31)[C@H](c1ccc(O)cc1)N1[C@H](c3ccccc3)[C@H](c3ccccc3)OC(=O)[C@H]1[C@@H]2C(N)=O
z-score [1]: 0.111 | z-score [2]: -0.0323 | z-score [3]: 1.97 | z-score [4]: 0.189 | z-score [5]: -0.934 | z-score [6]: -0.958 | z-score [7]: -1.44 (inactive) | z-score [8]: 0.057 | z-score [9]: -0.915 | z-score [10]: -0.322 (inactive) | z-score [11]: -0.231 | z-score [12]: 0.0254 (inactive) | z-score [13]: -0.644 (inactive) | composite z-score [14]: -0.294 (inactive) | z-score [15]: 0.911 (inactive) | z-score [16]: 0.565 (inactive) | z-score [17]: 0.145 (inactive) | z-score [18]: 0.138 (inactive) | z-score [19]: -1.08 | composite z-score [20]: -0.0272

O=C1N(CCS(=O)(=O)c2ccccc2)Cc2ccccc2C[C@]12N=C(c1ccc(OCCCO)cc1)O[C@@H]2c1ccccc1
z-score [1]: 1.82 | z-score [2]: 1.36 | z-score [3]: 1.17 | z-score [4]: 0.835 | z-score [5]: -0.962 | z-score [6]: -0.589 | z-score [7]: 0.603 (inactive) | z-score [8]: -1.08 | z-score [9]: 0.309 | z-score [10]: -3.17 (inactive) | z-score [11]: -1.08 | z-score [12]: 1.07 (inactive) | z-score [13]: -2.68 (inactive) | composite z-score [14]: -1.48 (inactive) | z-score [15]: 0.0658 (inactive) | z-score [16]: 1.52 (inactive) | z-score [17]: -0.0937 (inactive) | z-score [18]: 1.28 (inactive) | z-score [19]: -1.99 | composite z-score [20]: 0.0191

CCC[C@@H]1C=C(C(=O)O)[C@H](c2ccc(C)cc2)N1S(=O)(=O)c1ccc(C)cc1
z-score [1]: -0.85 | z-score [2]: 0.216 | z-score [3]: -0.522 | z-score [4]: -0.0213 | z-score [5]: 0.101 | z-score [6]: -0.584 | z-score [7]: -0.119 (inactive) | z-score [8]: -0.131 | z-score [9]: -0.166 | z-score [10]: -0.112 (inactive) | z-score [11]: -0.795 | z-score [12]: 0.0188 (inactive) | z-score [13]: -0.522 (inactive) | composite z-score [14]: -0.0451 (inactive) | z-score [15]: 0.89 (inactive) | z-score [16]: -0.213 (inactive) | z-score [17]: -0.591 (inactive) | z-score [18]: 0.0595 (inactive) | z-score [19]: -2.01 | composite z-score [20]: 0.22
